According to PubChem BioAssay AID1224861 (National Center for Advancing Translational Sciences (NCATS), 2016):
Records with an inconclusive call do not appear. Where a call stands in place of a potency, no number is given. Activity calls are given as the source filed them. Calls follow the shape of the dose curve; as a rule, active = well fitted cell-killing curve with a large enough effect; inconclusive = small, poorly fitted or top-dose-only effect, or effect the other way; inactive = flat fitted curve, though single readings scatter.

assay: Compound cytotoxicity measured by an ATP content assay as a counter-screen for lead compounds in human astrocytes; details: human astrocytes viability, ATP luminescence; series mostly up to 46.1 µM
Procedure, shortened: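 Cytotoxicity expressed as percent inhibition of cell viability from ATP-dependent luminescence, read after 10 min at room temperature with 1:1 kit reagent. Compound exposure times matched the primary screens, e.g. 6, 24 or 72 h, in cultured human astrocytes.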

| Structure (SMILES) | Potency |
| --- | --- |
| N[C@H](CSC(c1ccccc1)(c1ccccc1)c1ccccc1)C(=O)O | inactive |
| O=C(O)[C@@H](c1ccc(OCc2ccc3ccccc3n2)cc1)C1CCCC1 | inactive |
| CN(C)CCCSc1ccccc1NC(=O)/C=C/c1ccccc1 | inactive |
| CC(C)(C)COc1ccc(-n2cc(C(=O)O)cn2)cc1C#N | inactive |
| CCN1CCC(n2cc(CNc3cc(Cl)c4ncc(C#N)c(Nc5ccc(F)c(Cl)c5)c4c3)nn2)CC1 | inactive |
| O=C(Nc1ccc([N+](=O)[O-])cc1Cl)c1cc(Cl)ccc1O | 1.09 µM (active) |
| CC(O)=C(C#N)C(=O)Nc1ccc(C(F)(F)F)cc1 | 6.9 µM (active) |
| O[C@@H](COc1cccc2ncccc12)CN1CCN(C2c3ccccc3[C@@H]3[C@H](c4ccccc42)C3(F)F)CC1 (some centres undefined) | inactive |
| CCOCCOC(=O)/C=C/c1ccc(OC)cc1 | inactive |
| O=C(O)c1cccc(-c2noc(-c3ccccc3F)n2)c1 | 5.48 µM (active) |
| N#CC1(c2ccc(NC(=O)c3cccnc3NCc3ccncc3)cc2)CCCC1 | inactive |
| Cc1csc(NC(=O)c2sc3nc4c(c(C(F)(F)F)c3c2N)CCC4)n1 | 3.46 µM (active) |
| CC1=C(CO)C(=O)O[C@@H]([C@@H](C)[C@H]2CC[C@H]3[C@@H]4C[C@H]5O[C@]56[C@@H](O)C=CC(=O)[C@]6(C)[C@@H]4CC[C@]23C)C1 | inactive |
| C[C@@H](N)c1ccc(C(=O)Nc2ccnc3[nH]ccc23)cc1 | inactive |
| CCCCCCCC/C=C/C(=O)O | inactive |
| Nc1ccc(O)c(C(=O)O)c1 | inactive |
| O=c1c2ccccc2nc2n1CCc1c-2[nH]c2ccccc12 | inactive |

| Structure (SMILES) | Potency |
| --- | --- |
| CCCCCNC(=O)N1CCC(CN(Cc2ccc(Cl)cc2)Cc2ccc([N+](=O)[O-])s2)C1 (centres undefined) | inactive |
| Cc1c(N)c(=O)n(-c2ccccc2)n1C | inactive |
| C=CCCCCCCCCC(=O)O | inactive |
| O=C(O)c1ccccc1NCCc1ccccc1 | inactive |
| COc1cc2nc(N3CCN(C(=O)C4CCCO4)CC3)nc(N)c2cc1OC (centres undefined) | inactive |
| CC(C)(C)OC(=O)CN(Cc1ccc(Cl)cc1)Cc1ccc([N+](=O)[O-])s1 | inactive |
| CN1CC(=O)N2C(Cc3c([nH]c4ccccc34)[C@H]2c2ccc3c(c2)OCO3)C1=O (some centres undefined) | inactive |
| CC1(C)Cc2c(sc(NC(=S)NC(=O)c3ccccc3)c2C(=O)O)CO1 | inactive |
| NC(N)=NN=C(/C=C/c1ccc([N+](=O)[O-])o1)/C=C/c1ccc([N+](=O)[O-])o1 | 3.46 µM (active) |
| CN1CCN(c2cc3c(nn2)Oc2ccccc2N3C)CC1 | inactive |
| CCCCCCCCCCCC(=O)[O][Sn]([CH2]CCC)([CH2]CCC)[O]C(=O)CCCCCCCCCCC | inactive |
| Cc1cc(O)c2ccccc2c1O | 8.69 µM (active) |
| COc1ccc(CC2=NN3C([C@@H](CCc4ccccc4)[C@@H](C)O)=NC(C)C3C(=O)N2)cc1OC (some centres undefined) | inactive |
| CC(=C(CCOC(=O)C(C)C)SSC(CCOC(=O)C(C)C)=C(C)N(C=O)Cc1cnc(C)nc1N)N(C=O)Cc1cnc(C)nc1N | inactive |
| COc1cc2nc(-c3ccc(N4CCN(C)CC4)cc3)nc(NCCN3CCOCC3)c2cc1OC | inactive |
| OCc1ccc(-c2ccc(-c3ccc(CO)s3)o2)s1 | 21.8 µM (active) |
| CCCS(=O)c1ccc2nc(NC(=O)OC)[nH]c2c1 (centres undefined) | inactive |
